Measurements taken from the supplement of paper PMC9694430.

Experiments:
Assay in all cases: thermal shift delta Tm vs DMSO control; higher = stronger stabilization (binding)
Conditions in all cases: 12.5 µM; protein concentration 2 µM
LOC_OS02G45750-cb003 = test system: LOC_OS02G45750-cb003
Procedure, shortened: (§1)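 Compounds dissolved in DMSO were added to purified rice kinase domain constructs, which had been expressed in E. coli, for differential scanning fluorimetry. Each well held 19.5 μl of 2 μM kinase in 100 mM potassium phosphate pH 7.5, 150 mM NaCl, 10% glycerol and 5 × SYPRO Orange. Fluorescence was followed from 25°C to 95°C at a rate of 0.05°C/s. Shifts in Boltzmann-fitted melting temperature are triplicate means relative to DMSO-only protein.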

LOC_OS02G54510-cb004 = test system: LOC_OS02G54510-cb004
Procedure, shortened: as §1

LOC_OS03G04050-cb001 = test system: LOC_OS03G04050-cb001
Procedure, shortened: as §1

LOC_OS03G12390-cb001 = test system: LOC_OS03G12390-cb001
Procedure, shortened: as §1

LOC_OS03G27990-cb004 = test system: LOC_OS03G27990-cb004
Procedure, shortened: as §1

LOC_OS03G50450-cb001 = test system: LOC_OS03G50450-cb001
Procedure, shortened: as §1

LOC_OS03G50810-cb003 = test system: LOC_OS03G50810-cb003
Procedure, shortened: as §1

LOC_OS04G35114-cb001 = test system: LOC_OS04G35114-cb001
Procedure, shortened: as §1

LOC_OS04G38480-cb003 = test system: T1, LOC_OS04G38480-cb003
T1 sequence (whole entry): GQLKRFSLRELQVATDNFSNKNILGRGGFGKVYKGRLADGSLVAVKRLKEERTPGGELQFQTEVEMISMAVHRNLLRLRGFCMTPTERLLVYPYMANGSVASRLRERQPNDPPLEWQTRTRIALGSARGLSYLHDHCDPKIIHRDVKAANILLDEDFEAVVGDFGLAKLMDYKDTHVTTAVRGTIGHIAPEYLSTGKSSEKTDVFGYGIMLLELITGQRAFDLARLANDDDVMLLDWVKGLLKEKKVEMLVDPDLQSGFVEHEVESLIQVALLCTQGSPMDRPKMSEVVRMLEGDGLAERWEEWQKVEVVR
Procedure, shortened: as §1

LOC_OS04G41100-cb001 = test system: T2, LOC_OS04G41100-cb001
T2 sequence (whole entry): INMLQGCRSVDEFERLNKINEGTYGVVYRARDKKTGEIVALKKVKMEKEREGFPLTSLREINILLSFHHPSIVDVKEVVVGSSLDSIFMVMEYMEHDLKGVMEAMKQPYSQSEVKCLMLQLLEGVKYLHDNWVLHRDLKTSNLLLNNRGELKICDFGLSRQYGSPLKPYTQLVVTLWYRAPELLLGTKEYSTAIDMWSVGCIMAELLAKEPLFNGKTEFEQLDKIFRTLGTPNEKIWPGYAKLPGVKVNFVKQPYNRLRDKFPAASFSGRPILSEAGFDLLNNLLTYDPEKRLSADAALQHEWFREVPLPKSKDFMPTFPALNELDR
Procedure, shortened: as §1

LOC_OS04G57630-cb004 = test system: LOC_OS04G57630-cb004
Procedure, shortened: as §1

LOC_OS05G07850-cb002 = test system: LOC_OS05G07850-cb002
Procedure, shortened: as §1

LOC_OS05G16824-cb004 = test system: LOC_OS05G16824-cb004
Procedure, shortened: as §1

LOC_OS05G28520-cb001 = test system: LOC_OS05G28520-cb001
Procedure, shortened: as §1

LOC_OS05G30820-cb001 = test system: LOC_OS05G30820-cb001
Procedure, shortened: as §1

LOC_OS05G43570-cb004 = test system: LOC_OS05G43570-cb004
Procedure, shortened: as §1

LOC_OS06G16330-cb003 = test system: LOC_OS06G16330-cb003
Sequence of LOC_OS06G16330-cb003 (as listed by the source): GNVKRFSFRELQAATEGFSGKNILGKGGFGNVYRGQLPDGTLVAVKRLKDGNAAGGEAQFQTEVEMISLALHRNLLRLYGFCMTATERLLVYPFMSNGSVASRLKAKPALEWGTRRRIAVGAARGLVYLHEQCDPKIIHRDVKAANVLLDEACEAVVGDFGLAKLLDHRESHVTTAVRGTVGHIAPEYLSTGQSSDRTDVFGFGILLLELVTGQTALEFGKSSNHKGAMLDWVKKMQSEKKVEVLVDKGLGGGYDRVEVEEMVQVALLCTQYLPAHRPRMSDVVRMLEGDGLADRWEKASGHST
Procedure, shortened: as §1

LOC_OS06G22820-cb001 = test system: T3, LOC_OS06G22820-cb001
T3 sequence (whole entry): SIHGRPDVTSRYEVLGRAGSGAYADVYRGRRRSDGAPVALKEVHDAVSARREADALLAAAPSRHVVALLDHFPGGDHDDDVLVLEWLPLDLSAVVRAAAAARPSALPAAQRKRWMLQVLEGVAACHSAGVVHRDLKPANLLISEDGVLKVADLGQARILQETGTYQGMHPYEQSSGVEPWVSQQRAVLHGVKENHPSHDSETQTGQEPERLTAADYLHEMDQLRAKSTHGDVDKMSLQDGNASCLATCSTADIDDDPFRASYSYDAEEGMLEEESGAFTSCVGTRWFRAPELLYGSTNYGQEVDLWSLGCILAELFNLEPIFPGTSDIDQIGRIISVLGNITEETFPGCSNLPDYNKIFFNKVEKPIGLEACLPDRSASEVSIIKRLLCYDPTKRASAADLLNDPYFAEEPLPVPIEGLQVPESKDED
Procedure, shortened: as §1

LOC_OS07G06570-cb004 = test system: LOC_OS07G06570-cb004
Procedure, shortened: as §1

LOC_OS07G07230-cb001 = test system: LOC_OS07G07230-cb001
Procedure, shortened: as §1

| Compound | thermal shift delta Tm (LOC_OS02G45750-cb003) [°C] | thermal shift delta Tm (LOC_OS02G54510-cb004) [°C] | thermal shift delta Tm (LOC_OS03G04050-cb001) [°C] | thermal shift delta Tm (LOC_OS03G12390-cb001) [°C] | thermal shift delta Tm (LOC_OS03G27990-cb004) [°C] | thermal shift delta Tm (LOC_OS03G50450-cb001) [°C] | thermal shift delta Tm (LOC_OS03G50810-cb003) [°C] | thermal shift delta Tm (LOC_OS04G35114-cb001) [°C] | thermal shift delta Tm (LOC_OS04G38480-cb003) [°C] | thermal shift delta Tm (LOC_OS04G41100-cb001) [°C] | thermal shift delta Tm (LOC_OS04G57630-cb004) [°C] | thermal shift delta Tm (LOC_OS05G07850-cb002) [°C] | thermal shift delta Tm (LOC_OS05G16824-cb004) [°C] | thermal shift delta Tm (LOC_OS05G28520-cb001) [°C] | thermal shift delta Tm (LOC_OS05G30820-cb001) [°C] | thermal shift delta Tm (LOC_OS05G43570-cb004) [°C] | thermal shift delta Tm (LOC_OS06G16330-cb003) [°C] | thermal shift delta Tm (LOC_OS06G22820-cb001) [°C] | thermal shift delta Tm (LOC_OS07G06570-cb004) [°C] | thermal shift delta Tm (LOC_OS07G07230-cb001) [°C] |
| --- | --- | --- | --- | --- | --- | --- | --- | --- | --- | --- | --- | --- | --- | --- | --- | --- | --- | --- | --- | --- |
| Cc1c(Cn2c(C)nc3c(C(=O)O)cc(N4CCOCC4)cc32)cccc1C(F)(F)F | 0.34 | 0.11 | 0.14 | -0.17 | 0.07 | 0.48 | 0.29 | 0.99 | 0.75 | 0.4 | -0.06 | -0.15 | -2.15 | -0.07 | 0.36 | 0.33 | -0.16 | 0.35 | 1.32 | 0.5 |
| O=C(Nc1ccc(OC(F)(F)F)cc1)c1sccc1NCc1ccnc2ccccc12 | 0.52 | 4.36 | 0.44 | 0.88 | 0.45 | 0.51 | 0.48 | 0.29 | 0.95 | 0.59 | 0.49 | 2.25 | -0.83 | 0.05 | 0.65 | 0.67 | 0.61 | 0.92 | 0.2 | -0.46 |
| FC(F)(F)c1ccc(Nc2nc3ccc(Oc4ccnc(-c5ncc(C(F)(F)F)[nH]5)c4)cc3[nH]2)cc1 [Raf265 derivative] | 1.97 | 0.28 | 0.92 | 1.89 | 0.72 | 1.24 | 1.68 | 0.2 | 2.16 | 1.09 | 1.36 | 0.46 | 7.37 | 1.01 | 0.29 | 1.6 | 1.16 | 0.73 | 1.65 | 0.27 |
| COc1cc2/c(=N/c3ccc(Br)cc3F)nc[nH]c2cc1OCC1CCN(C)CC1 [Vandetanib (ZD6474)] | 3.64 | 0.98 | 0.67 | 2.45 | 2.29 | 1.05 | 2.26 | 8.6 | 3.76 | 0.73 | 2.9 | 9.77 | 2.5 | 0.62 | 0.52 | -0.25 | 9.59 | 1.8 | 4.17 | 0.94 |
| NC[C@@](O)(c1ccc(Cl)cc1)c1ccc(-c2cn[nH]c2)cc1 | 1.24 | 0.3 | 0.31 | 0.49 | 0.56 | 0.8 | 0.36 | 1.05 | 1.51 | 0.81 | 0.11 | 1.75 | 0.67 | 0.5 | 0.47 | 2.11 | 0.77 | 0.65 | 0.91 | 0.04 |
| CC[C@H](CO)Nc1nc(NCc2ccccc2)c2ncn(C(C)C)c2n1 [Roscovitine (Seliciclib,CYC202)] | 0.1 | 0.11 | 0.22 | 0.14 | -0.05 | 0.28 | 0.02 | 0.57 | 0.99 | 0.53 | -0.29 | 0.09 | -1.49 | 0.43 | 0.33 | 0.28 | 0.01 | 0.63 | 0.88 | 0.44 |
| O=C(Nc1c[nH]nc1-c1nc2ccc(CN3CCOCC3)cc2[nH]1)NC1CC1 | 8.3 | 2.96 | 1.22 | 7.72 | 6.08 | 3.92 | 6.02 | 5.39 | 3.78 | 8.54 | 3.7 | 14.2 | 14.9 | 0.46 | 4.77 | 1.2 | 10.7 | 0.86 | 0.71 | 0.15 |
| CSc1cccc(Nc2ncc3cc(-c4c(Cl)cccc4Cl)c(=O)n(C)c3n2)c1 | 1.81 | 1.36 | 0.46 | 0.1 | 0.26 | 0.49 | 0.58 | 2.51 | 1.67 | 0.59 | 0.15 | 5.12 | 1.03 | 0.64 | 0.34 | 0.27 | 0.34 | 0.59 | 0.45 | 0.66 |
| O=C(c1ccc(Nc2nccc(-c3cc4ccccc4s3)n2)cc1)N1CCC(N2CCCC2)CC1 [IKK-16 (IKK Inhibitor VII)] | 6.42 | 1.74 | 0.22 | 2.55 | 4.05 | 1.23 | 5.04 | 5.32 | 3.88 | 4.91 | 5.63 | 15.2 | 7.99 | 1.89 | 0.77 | -0.31 | 9.02 | 0.14 | 0.72 | 0.03 |
| C=CCc1ccc(O)c(-c2ccc(O)c(CC=C)c2)c1 [Honokiol] | -0.57 | 0.26 | 0.72 | -0.04 | 0.52 | 0.5 | 0.47 | 0.36 | 1.32 | 0.48 | 0.34 | 0.49 | 1.45 | 0.24 | 0.69 | 0.62 | 0.47 | 0.7 | 0.49 | -0.78 |
| CCCCNc1ncc(C(=O)NCc2ccc(-n3ccnc3)cc2)c(NC2CCC(O)CC2)n1 (stereo not given) | 12.4 | 0.46 | 0.27 | 2.82 | 5.72 | 1.85 | 4.77 | 9.02 | 2.91 | 0.89 | 3.08 | 11 | 8.45 | 0.43 | 1 | 0.57 | 11.2 | 0.49 | 1.44 | 0.57 |
| NC(=O)c1ncn([C@@H]2O[C@H](CO)[C@@H](O)[C@H]2O)c1N [AICAR (Acadesine)] | 0.81 | 0.42 | 0.68 | 0.15 | 0.5 | 0.66 | 0.55 | 0.59 | 0.31 | 0.46 | 0.05 | 0.57 | -1.12 | -0.02 | 0.45 | 0.5 | 0.02 | 0.92 | 1.07 | -0.25 |
